# Measured values reported in PubChem BioAssay (NCI).
# Compounds without any hit were thinned out: in the full panel of roughly 79,000, 15% have a hit. Values without a mark were called inactive. Active and inactive are the calls of the source. No stated cut-off is given here; in the data, active means growth inhibition above about 70%; inactive means the rest.
# How the values were obtained:
# [1] = NCI Yeast Anticancer Drug Screen. Data for the rad52 strain (AID 147);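 further: 0% = growth of vehicle-treated control cultures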; details: S. cerevisiae rad52 mutant growth inhibition, active compounds read high
# Procedure, shortened: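 Compounds are applied to a genetically defined yeast strain lacking normal DNA damage repair, and inhibition of growth is expressed relative to cultures given vehicle only.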
# [2] = NCI Yeast Anticancer Drug Screen. Data for the wt1 strain (AID 149);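 further: 0% = growth of vehicle-treated wt1 cultures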; details: S. cerevisiae wt1 strain (SPY 50644) growth inhibition, active compounds read high
# Procedure, shortened: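 wt1 strain grown with compound or vehicle; inhibition taken from the growth difference.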
# [3] = NCI Yeast Anticancer Drug Screen. Data for the rad50 strain (AID 155);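 further: 0% = growth of vehicle-only cultures of the same strain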; details: S. cerevisiae rad50 strain growth inhibition, active compounds read high
# Procedure, shortened: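 DNA repair mutant yeast, compound exposure, growth read-out; inhibition is taken relative to vehicle.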
# [4] = NCI Yeast Anticancer Drug Screen. Data for the mec2-1 strain (AID 157); details: S. cerevisiae mec2-1 strain, active compounds read high
# Procedure, shortened: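 Strain: mec2-1 (DNA repair/cell cycle alteration). Compound exposure, then growth measured; inhibition expressed relative to vehicle.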
# [5] = NCI Yeast Anticancer Drug Screen. Data for the rad14 strain (AID 159);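 further: 0% = growth of vehicle-treated control cultures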; details: S. cerevisiae rad14 strain growth inhibition, active compounds read high
# Procedure, shortened: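 DNA repair-defective yeast, compound-exposed; % growth inhibition derived by comparison with vehicle-treated controls.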
# [6] = NCI Yeast Anticancer Drug Screen. Data for the sgs1 mgt1 strain (AID 161);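 further: 0% = growth of cultures given vehicle only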; details: S. cerevisiae sgs1 mgt1 strain, active compounds read high
# Procedure, shortened: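 Inhibition of yeast growth, normalised to vehicle-treated controls, is reported for a strain bearing genetic alterations in DNA damage repair.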
# [7] = NCI Yeast Anticancer Drug Screen. Data for the CLN2oe strain (AID 163);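 further: 0% = growth of vehicle-only control cultures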; details: S. cerevisiae CLN2oe strain, active compounds read high
# Procedure, shortened: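 Growth of a genetically modified yeast strain is measured after compound exposure and compared with cultures given vehicle alone.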
# [8] = NCI Yeast Anticancer Drug Screen. Data for the cln2 rad14 strain (AID 165);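 further: 0% = growth equal to vehicle treated cultures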; details: S. cerevisiae cln2 rad14 strain, active compounds read high
# Procedure, shortened: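 Compounds are applied to the cln2 rad14 yeast strain, and growth is then compared with that of vehicle-treated cultures to give inhibition.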
# [9] = NCI Yeast Anticancer Drug Screen. Data for the bub3 strain (AID 167); details: S. cerevisiae bub3 mutant strain, active compounds read high
# Procedure, shortened: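 In this screen, a yeast mutant lacking normal mitotic checkpoint function is challenged with compound. Relative growth versus vehicle gives the inhibition value.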
# [10] = NCI Yeast Anticancer Drug Screen. Data for the wt2 strain (AID 169);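 further: 0% = growth of vehicle-treated yeast cultures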; details: S. cerevisiae wt2 strain growth inhibition, active compounds read high
# Procedure, shortened: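 This strain belongs to a panel of yeast strains with defined genetic alterations in DNA damage repair or cell cycle control. Compounds are applied, and growth inhibition is measured against vehicle-treated cultures.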
# [11] = NCI Yeast Anticancer Drug Screen. Data for the mlh1 strain (AID 171);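 further: 0% = growth of vehicle-treated control cultures of the same strain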; details: S. cerevisiae mlh1 strain growth inhibition, active compounds read high
# Procedure, shortened: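 Growth of the mutant yeast strain after compound exposure, expressed as inhibition relative to vehicle-only controls.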
# [12] = NCI Yeast Anticancer Drug Screen. Data for the mlh1 rad18 strain (AID 175); details: S. cerevisiae mlh1 rad18 strain growth inhibition, active compounds read high
# Procedure, shortened: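 Read-out is yeast growth inhibition, calculated against vehicle-only controls. The compound was applied to a strain engineered with DNA damage repair alterations.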
# [13] = NCI Yeast Anticancer Drug Screen. Data for the rad18 strain (AID 177); details: S. cerevisiae rad18 mutant growth inhibition, active compounds read high
# Procedure, shortened: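 Growth of the mutant yeast strain after compound exposure, normalised to vehicle-only cultures.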
# [14] = at 5.0 µM (retest, dose inferred, filed as 0.5)
# [15] = at 50.0 µM (retest, dose inferred, filed as 5.0)
smiles,measurement,setting,value
CCCCCCSc1nc(COC(=O)NC)c(COC(=O)NC)n1C,growth inhibition,[1]; at 1.2 µM,-1%
same,growth inhibition,[1]; at 3.7 µM,0%
same,growth inhibition,[1]; at 11.0 µM,-2%
same,growth inhibition,[1]; at 33.0 µM,25%
same,growth inhibition,[1]; at 100.0 µM,98% (active)
same,growth inhibition,[2]; at 1.2 µM,-1%
same,growth inhibition,[2]; at 3.7 µM,-2%
same,growth inhibition,[2]; at 11.0 µM,-2%
same,growth inhibition,[2]; at 33.0 µM,6%
same,growth inhibition,[2]; at 100.0 µM,98% (active)
same,growth inhibition,[3]; at 1.2 µM,0%
same,growth inhibition,[3]; at 3.7 µM,-48%
same,growth inhibition,[3]; [14],0%
same,growth inhibition,[3]; at 11.0 µM,20%
same,growth inhibition,[3]; at 33.0 µM,54%
same,growth inhibition,[3]; [15],91% (active)
same,growth inhibition,[3]; at 50.0 µM,49.6%
same,growth inhibition,[3]; at 100.0 µM,99% (active)
same,growth inhibition,[4]; at 1.2 µM,-1%
same,growth inhibition,[4]; at 3.7 µM,2%
same,growth inhibition,[4]; [14],0%
same,growth inhibition,[4]; at 11.0 µM,0%
same,growth inhibition,[4]; at 33.0 µM,9%
same,growth inhibition,[4]; [15],27%
same,growth inhibition,[4]; at 50.0 µM,98.3% (active)
same,growth inhibition,[4]; at 100.0 µM,99% (active)
same,growth inhibition,[5]; at 1.2 µM,-3%
same,growth inhibition,[5]; at 3.7 µM,-4%
same,growth inhibition,[5]; at 11.0 µM,-4%
same,growth inhibition,[5]; at 33.0 µM,28%
same,growth inhibition,[5]; at 100.0 µM,99% (active)
same,growth inhibition,[6]; [14],0%
same,growth inhibition,[6]; [15],5%
same,growth inhibition,[6]; at 50.0 µM,19.9%
same,growth inhibition,[7]; at 1.2 µM,-2%
same,growth inhibition,[7]; at 3.7 µM,-5%
same,growth inhibition,[7]; at 11.0 µM,-3%
same,growth inhibition,[7]; at 33.0 µM,20%
same,growth inhibition,[7]; at 100.0 µM,97% (active)
same,growth inhibition,[8]; [14],-2%
same,growth inhibition,[8]; [15],57%
same,growth inhibition,[8]; at 50.0 µM,72.8% (active)
same,growth inhibition,[9]; at 1.2 µM,-4%
same,growth inhibition,[9]; at 3.7 µM,0%
same,growth inhibition,[9]; [14],-2%
same,growth inhibition,[9]; at 11.0 µM,-4%
same,growth inhibition,[9]; at 33.0 µM,16%
same,growth inhibition,[9]; [15],45%
same,growth inhibition,[9]; at 50.0 µM,44.2%
same,growth inhibition,[9]; at 100.0 µM,99% (active)
same,growth inhibition,[10]; at 1.2 µM,-3%
same,growth inhibition,[10]; at 3.7 µM,-14%
same,growth inhibition,[10]; at 11.0 µM,-4%
same,growth inhibition,[10]; at 33.0 µM,33%
same,growth inhibition,[10]; at 100.0 µM,99% (active)
same,growth inhibition,[11]; at 1.2 µM,-1%
same,growth inhibition,[11]; at 3.7 µM,0%
same,growth inhibition,[11]; at 11.0 µM,-2%
same,growth inhibition,[11]; at 33.0 µM,32%
same,growth inhibition,[11]; at 100.0 µM,99% (active)
same,growth inhibition,[12]; [14],-2%
same,growth inhibition,[12]; [15],74% (active)
same,growth inhibition,[12]; at 50.0 µM,98.3% (active)
same,growth inhibition,[13]; at 1.2 µM,-1%
same,growth inhibition,[13]; at 3.7 µM,-1%
same,growth inhibition,[13]; at 11.0 µM,-1%
same,growth inhibition,[13]; at 33.0 µM,33%
same,growth inhibition,[13]; at 100.0 µM,98% (active)
O=C(O)c1[nH]c(=O)c2ccccc2c1Nc1ccccc1,growth inhibition,[1]; at 1.2 µM,-2%
same,growth inhibition,[1]; at 3.7 µM,-1%
same,growth inhibition,[1]; at 11.0 µM,2%
same,growth inhibition,[1]; at 33.0 µM,4%
same,growth inhibition,[1]; at 100.0 µM,3%
same,growth inhibition,[2]; at 1.2 µM,-1%
same,growth inhibition,[2]; at 3.7 µM,-2%
same,growth inhibition,[2]; at 11.0 µM,-2%
same,growth inhibition,[2]; at 33.0 µM,-1%
same,growth inhibition,[2]; at 100.0 µM,1%
same,growth inhibition,[3]; at 1.2 µM,-3%
same,growth inhibition,[3]; at 3.7 µM,-1%
same,growth inhibition,[3]; [14],-6%
same,growth inhibition,[3]; at 11.0 µM,1%
same,growth inhibition,[3]; at 33.0 µM,4%
same,growth inhibition,[3]; [15],-11%
same,growth inhibition,[3]; at 50.0 µM,-0.85%
same,growth inhibition,[3]; at 100.0 µM,0%
same,growth inhibition,[4]; at 1.2 µM,-3%
same,growth inhibition,[4]; at 3.7 µM,-3%
same,growth inhibition,[4]; [14],-13%
same,growth inhibition,[4]; at 11.0 µM,-2%
same,growth inhibition,[4]; at 33.0 µM,1%
same,growth inhibition,[4]; [15],-24%
same,growth inhibition,[4]; at 50.0 µM,-1.2%
same,growth inhibition,[4]; at 100.0 µM,3%
same,growth inhibition,[5]; at 1.2 µM,-3%
same,growth inhibition,[5]; at 3.7 µM,-3%
same,growth inhibition,[5]; at 11.0 µM,1%
same,growth inhibition,[5]; at 33.0 µM,1%
same,growth inhibition,[5]; at 100.0 µM,2%
same,growth inhibition,[6]; [14],0%
same,growth inhibition,[6]; [15],5%
same,growth inhibition,[6]; at 50.0 µM,10.3%
same,growth inhibition,[7]; at 1.2 µM,-3%
same,growth inhibition,[7]; at 3.7 µM,1%
same,growth inhibition,[7]; at 11.0 µM,-2%
same,growth inhibition,[7]; at 33.0 µM,-1%
same,growth inhibition,[7]; at 100.0 µM,1%
same,growth inhibition,[8]; [14],-23%
same,growth inhibition,[8]; [15],41%
same,growth inhibition,[8]; at 50.0 µM,-10.4%
same,growth inhibition,[9]; at 1.2 µM,-2%
same,growth inhibition,[9]; at 3.7 µM,-2%
same,growth inhibition,[9]; [14],-4%
same,growth inhibition,[9]; at 11.0 µM,-3%
same,growth inhibition,[9]; at 33.0 µM,-3%
same,growth inhibition,[9]; [15],-11%
same,growth inhibition,[9]; at 50.0 µM,-6.6%
same,growth inhibition,[9]; at 100.0 µM,-2%
same,growth inhibition,[10]; at 1.2 µM,-3%
same,growth inhibition,[10]; at 3.7 µM,-3%
same,growth inhibition,[10]; at 11.0 µM,-2%
same,growth inhibition,[10]; at 33.0 µM,-4%
same,growth inhibition,[10]; at 100.0 µM,0%
same,growth inhibition,[11]; at 1.2 µM,-2%
same,growth inhibition,[11]; at 3.7 µM,0%
same,growth inhibition,[11]; at 11.0 µM,0%
same,growth inhibition,[11]; at 33.0 µM,1%
same,growth inhibition,[11]; at 100.0 µM,4%
same,growth inhibition,[12]; [14],-14%
same,growth inhibition,[12]; [15],-8%
same,growth inhibition,[12]; at 50.0 µM,7.5%
same,growth inhibition,[13]; at 1.2 µM,-2%
same,growth inhibition,[13]; at 3.7 µM,-1%
same,growth inhibition,[13]; at 11.0 µM,0%
same,growth inhibition,[13]; at 33.0 µM,0%
same,growth inhibition,[13]; at 100.0 µM,6%
